According to PubChem BioAssay (EPA / NIEHS):
Active and inactive are the calls of the source. How the source made its calls: active means hit-call score of the fitted dose curve at least 0.9, where 1 is the maximum; inactive means score below 0.9.

Legend:
[1] = read-out: Low-density lipoprotein receptor (LDLR), LDLR (gene 3949); experiment: BSK_CASM3C_LDLR: BioMAP Diversity Plus: CASM3C Assay for Low-density lipoprotein receptor (LDLR) Biomarker Activity (AID 2283045); details: primary human coronary artery smooth muscle cells; actives raise or lower the signal;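 further: LDLR protein level on the cell surface quantified by ELISA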
[2] = read-out: Monocyte Chemoattractant Protein-1 (MCP1), CCL2 (gene 6347); experiment: BSK_CASM3C_MCP1: BioMAP Diversity Plus: CASM3C Assay for Monocyte Chemoattractant Protein-1 (MCP1) Biomarker Activity (AID 2283046); details: primary human coronary artery smooth muscle cells; actives raise or lower the signal;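 further: MCP-1 level quantified by ELISA 24 h after dosing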
[3] = BSK_CASM3C_Proliferation: Cell Proliferation Assessment in the BioMAP Diversity Plus: CASM3C Assay (AID 2283047); details: primary human coronary artery smooth muscle cells;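 further: sulforhodamine B total protein stain as relative cell number at 560 nm; sub-confluent cells exposed 48 h before staining; fitted both ways against DMSO so gain or loss of cell number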
[4] = read-out: Monokine induced gamma interferon (MIG), CXCL9 (gene 4283); experiment: BSK_CASM3C_MIG: BioMAP Diversity Plus: CASM3C Assay for Monokine induced gamma interferon (MIG) Biomarker Activity (AID 2283048); details: primary human coronary artery smooth muscle cells; actives raise or lower the signal;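 further: MIG protein level measured by ELISA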
[5] = read-out: serum amyloid A (SAA), SAA1 (gene 6288); experiment: BSK_CASM3C_SAA: BioMAP Diversity Plus: CASM3C Assay for serum amyloid A (SAA) Biomarker Activity (AID 2283049); details: primary human coronary artery smooth muscle cells; actives raise or lower the signal;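 further: SAA protein level quantified by ELISA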
[6] = BSK_CASM3C_SRB: Viability Assessment in the BioMAP Diversity Plus: CASM3C Assay (AID 2283050); details: primary human coronary artery smooth muscle cells;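 further: cells exposed to compound for 24 h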
[7] = read-out: Thrombomodulin, THBD (gene 7056); experiment: BSK_CASM3C_Thrombomodulin: BioMAP Diversity Plus: CASM3C Assay for Thrombomodulin Biomarker Activity (AID 2283051); details: primary human coronary artery smooth muscle cells; actives raise or lower the signal;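 further: thrombomodulin protein level measured by ELISA 24 h after dosing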
[8] = read-out: Tissue Factor, F3 (gene 2152); experiment: BSK_CASM3C_TissueFactor: BioMAP Diversity Plus: CASM3C Assay for Tissue Factor Biomarker Activity (AID 2283052); details: primary human coronary artery smooth muscle cells; actives raise or lower the signal;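 further: cell surface tissue factor protein level read by ELISA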
[9] = read-out: Interferon-gamma inducible Protein 10 (IP10), CXCL10 (gene 3627); experiment: BSK_hDFCGF_IP10: BioMAP Diversity Plus: hDFCGF Assay for Interferon-gamma inducible Protein 10 (IP10) Biomarker Activity (AID 2283053); details: primary human foreskin fibroblasts; actives raise or lower the signal
How it was run: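 IP-10 levels, quantified by ELISA, are taken from human foreskin fibroblast cultures 24 h after chemical treatment, with DMSO serving as negative control and baseline for bidirectional analysis.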

[10] = read-out: Urokinase-type plasminogen activator receptor (uPAR), PLAUR (gene 5329); experiment: BSK_CASM3C_uPAR: BioMAP Diversity Plus: CASM3C Assay for Urokinase-type plasminogen activator receptor (uPAR) Biomarker Activity (AID 2283054); details: primary human coronary artery smooth muscle cells; actives raise or lower the signal;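 further: cell-surface uPAR protein level quantified by ELISA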
[11] = read-out: Vascular cell adhesion molecule 1 (VCAM1), VCAM1 (gene 7412); experiment: BSK_CASM3C_VCAM1: BioMAP Diversity Plus: CASM3C Assay for Vascular cell adhesion molecule 1 (VCAM1) Biomarker Activity (AID 2283055); details: primary human coronary artery smooth muscle cells; actives raise or lower the signal;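 further: VCAM-1 protein level quantified by ELISA on the cells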
[12] = read-out: Collagen III, COL3A1 (gene 1281); experiment: BSK_hDFCGF_CollagenIII: BioMAP Diversity Plus: hDFCGF Assay for Collagen III Biomarker Activity (AID 2283056); details: primary human foreskin fibroblasts; actives raise or lower the signal
How it was run: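 Human foreskin fibroblast primary cultures sampled 24 h after dosing; Collagen III quantified by ELISA. Signal fitted bidirectionally against DMSO baseline.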

[13] = read-out: Epidermal growth factor receptor (EGFR), EGFR (gene 1956); experiment: BSK_hDFCGF_EGFR: BioMAP Diversity Plus: hDFCGF Assay for Epidermal growth factor receptor (EGFR) Biomarker Activity (AID 2283057); details: primary human foreskin fibroblasts; actives raise or lower the signal
How it was run: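 Measured by ELISA: EGFR levels on primary human foreskin fibroblasts 24 h after chemical treatment, analysed relative to DMSO with bidirectional fitting.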

[14] = read-out: Interleukin-8 (IL8), CXCL8 (gene 3576); experiment: BSK_hDFCGF_IL8: BioMAP Diversity Plus: hDFCGF Assay for Interleukin-8 (IL8) Biomarker Activity (AID 2283058); details: primary human foreskin fibroblasts; actives raise or lower the signal
How it was run: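 Primary human foreskin fibroblasts (hDFCGF system) dosed with chemical; IL-8 measured by ELISA 24 hours later. Bidirectional curve fitting relative to DMSO baseline; cytotoxicity tracked in parallel cultures by SRB total protein staining.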

[15] = BSK_hDFCGF_Proliferation: Cell Proliferation Assessment in the BioMAP Diversity Plus: hDFCGF Assay (AID 2283059); details: primary human foreskin fibroblasts;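 further: curves fitted for both rise and fall of signal versus DMSO baseline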
How it was run: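 Primary human foreskin fibroblasts, sub-confluent; […]; 10% TCA fix, 0.1% SRB stain, A560 total protein. Gain/loss fitted bidirectionally vs DMSO control.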

[16] = read-out: Macrophage colony-stimulating factor (MCSF), CSF1 (gene 1435); experiment: BSK_hDFCGF_MCSF: BioMAP Diversity Plus: hDFCGF Assay for Macrophage colony-stimulating factor (MCSF) Biomarker Activity (AID 2283060); details: primary human foreskin fibroblasts; actives raise or lower the signal
How it was run: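 Human foreskin fibroblast primary cultures; M-CSF measured by ELISA 24 hours after chemical dosing. Bidirectional fitting relative to DMSO, with overt cytotoxicity tracked by parallel SRB total-protein staining (0.1% SRB, 10% TCA fixation, 560 nm).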

[17] = BSK_hDFCGF_SRB: Viability Assessment in the BioMAP Diversity Plus: hDFCGF Assay (AID 2283061); details: primary human foreskin fibroblasts;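 further: cells exposed to compound for 24 h before the read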
How it was run: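 Human foreskin fibroblasts in 96-well plates were treated 24 h. Total protein was measured by 0.1% SRB staining after 10% TCA fixation, read at 560 nm. Data were fitted bidirectionally against DMSO.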

[18] = read-out: TIMP metallopeptidase inhibitor 1 (TIMP1), TIMP1 (gene 7076); experiment: BSK_hDFCGF_TIMP1: BioMAP Diversity Plus: hDFCGF Assay for TIMP metallopeptidase inhibitor 1 (TIMP1) Biomarker Activity (AID 2283062); details: primary human foreskin fibroblasts; actives raise or lower the signal
How it was run: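 Human foreskin fibroblast primary cultures dosed for 24 h; secreted/surface TIMP-1 quantified by ELISA. Bidirectional curve fitting against DMSO baseline; cytotoxicity tracked in parallel cultures by SRB total-protein staining.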

[19] = read-out: Monokine induced gamma interferon (MIG), CXCL9 (gene 4283); experiment: BSK_hDFCGF_MIG: BioMAP Diversity Plus: hDFCGF Assay for Monokine induced gamma interferon (MIG) Biomarker Activity (AID 2283063); details: primary human foreskin fibroblasts; actives raise or lower the signal
How it was run: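 MIG/CXCL9 measured by ELISA 24 h after dosing primary human skin fibroblasts. Activity fitted in both directions against DMSO controls. Cytotoxicity was checked in parallel cultures by SRB staining read at 560 nm.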

[20] = read-out: Matrix Metallopeptidase 1 (MMP1), MMP1 (gene 4312); experiment: BSK_hDFCGF_MMP1: BioMAP Diversity Plus: hDFCGF Assay for Matrix Metallopeptidase 1 (MMP1) Biomarker Activity (AID 2283064); details: primary human foreskin fibroblasts; actives raise or lower the signal
How it was run: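 hDFCGF primary fibroblasts (human foreskin); chemical added; 24 h; MMP1 by ELISA; bidirectional fit vs DMSO.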

## O=C(Nc1ccc2[nH]ccc2c1)c1cc2cc(F)ccc2n1Cc1cccc(F)c1
[1]
  AC50: 14.6 µM (active)
[2]
  AC50: 31.6 µM (active)
[3]
  AC50: 21.1 µM (active)
[4]
  AC50: 31.2 µM (active)
[5]
  AC50: 36.7 µM (active)
[6]
  AC50: 28.1 µM (active)
[7]
  AC50: 33 µM (active)
[8]
  AC50: 20 µM (active)
[9]
  AC50: 3.33 µM (active)
[10]
  AC50: 14.6 µM (active)
[11]
  AC50: 29.2 µM (active)
[12]
  AC50: 1.93 µM (active)
[13]
  outcome: inactive
[14]
  AC50: 5.96 µM (active)
[15]
  AC50: 2.53 µM (active)
[16]
  AC50: 3.18 µM (active)
[17]
  AC50: 3.36 µM (active)
[18]
  AC50: 3.93 µM (active)
[19]
  AC50: 4.77 µM (active)
[20]
  AC50: 3.37 µM (active)

## COP(=S)(OC)Oc1cc(Cl)c(Cl)cc1Cl
[1]
  outcome: inactive
[2]
  outcome: inactive
[3]
  AC50: 29.3 µM (active)
[4]
  outcome: inactive
[5]
  AC50: 20 µM (active)
[6]
  outcome: inactive
[7]
  outcome: inactive
[8]
  outcome: inactive
[9]
  outcome: inactive
[10]
  outcome: inactive
[11]
  AC50: 16.5 µM (active)
[12]
  AC50: 20 µM (active)
[13]
  outcome: inactive
[14]
  outcome: inactive
[15]
  outcome: inactive
[17]
  outcome: inactive
[18]
  outcome: inactive
[19]
  outcome: inactive
[20]
  outcome: inactive

## BrCCBr
[1]
  outcome: inactive
[2]
  outcome: inactive
[3]
  AC50: 0.197 µM (active)
[4]
  outcome: inactive
[5]
  outcome: inactive
[6]
  outcome: inactive
[7]
  outcome: inactive
[8]
  outcome: inactive
[9]
  outcome: inactive
[10]
  outcome: inactive
[11]
  outcome: inactive
[12]
  outcome: inactive
[13]
  outcome: inactive
[14]
  outcome: inactive
[15]
  outcome: inactive
[16]
  outcome: inactive
[17]
  outcome: inactive
[18]
  outcome: inactive
[19]
  outcome: inactive
[20]
  outcome: inactive

## CCSC(C)CC1CC(=O)C(C(CC)=NOC/C=C/Cl)=C(O)C1 (centres undefined)
[1]
  outcome: inactive
[2]
  outcome: inactive
[3]
  outcome: inactive
[4]
  outcome: inactive
[5]
  outcome: inactive
[6]
  outcome: inactive
[7]
  outcome: inactive
[8]
  outcome: inactive
[9]
  outcome: inactive
[10]
  outcome: inactive
[11]
  outcome: inactive
[12]
  outcome: inactive
[13]
  outcome: inactive
[14]
  outcome: inactive
[15]
  outcome: inactive
[16]
  outcome: inactive
[17]
  outcome: inactive
[18]
  outcome: inactive
[19]
  outcome: inactive
[20]
  outcome: inactive

## CC(=O)[O][Hg][c]1ccccc1
[1]
  AC50: 0.148 µM (active)
[2]
  AC50: 0.394 µM (active)
[3]
  AC50: 0.148 µM (active)
[4]
  AC50: 2.05 µM (active)
[5]
  AC50: 0.47 µM (active)
[6]
  AC50: 0.148 µM (active)
[7]
  outcome: inactive
[8]
  AC50: 3.97 µM (active)
[9]
  AC50: 0.289 µM (active)
[10]
  AC50: 0.487 µM (active)
[11]
  AC50: 0.836 µM (active)
[12]
  AC50: 0.279 µM (active)
[13]
  outcome: inactive
[14]
  AC50: 0.148 µM (active)
[15]
  AC50: 0.148 µM (active)
[16]
  AC50: 0.447 µM (active)
[17]
  AC50: 0.464 µM (active)
[18]
  AC50: 0.148 µM (active)
[19]
  AC50: 0.208 µM (active)
[20]
  AC50: 0.148 µM (active)
